# Test results as given in the supplement of paper PMC8975748.
# Counter-ions that a name gives are not always drawn.
# System: Saccharomyces cerevisiae BY4741 SeMeCo community
# Assay: z-score of subpopulation abundance vs DMSO median, subpopulation auxotrophic for H; higher = larger share of this subpopulation than in DMSO controls
# Details: 10 µM; 24 h; SM minimal medium; subpopulation (auxotrophy): H
# Procedure: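 Fluorescent four-plasmid SeMeCo (self-establishing metabolically cooperating S. cerevisiae BY4741 community; plasmids pH-mRuby2, pL-mWasabi, pU-eCFP, pM-TagRFP657) was grown 24 h in minimal SM medium with each Selleck FDA-approved drug at 10 µM in 384-well plates. Cells were fixed and imaged by high-content confocal microscopy. For each auxotrophic subpopulation (and the prototroph), a z-score gives the deviation from the DMSO vehicle-control population median.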
row,SMILES,z-score of subpopulation abundance
1,CN1[C@@H]2CC[C@H]1C[C@@H](OC(=O)[C@H](CO)c1ccccc1)C2 [Hyoscyamine],-0.74
2,CC1(C)SC2C(N)C(=O)N2C1C(=O)O (centres undefined) [6-Aminopenicillanic acid],0.55
3,COc1ccc2[nH]cc(CCN)c2c1 [5-Methoxytryptamine],-0.85
4,CC[C@H]1[C@@H]2C[C@H]3[C@@H]4N(C)c5ccccc5[C@]45C[C@@H]([C@@H]2[C@H]5O)N3[C@@H]1O [Ajmaline],-0.87
5,CN1c2ccccc2C(NCCCCCCC(=O)O)c2ccc(Cl)cc2S1(=O)=O (centres undefined) [Tianeptine sodium],-0.28
6,C=CC[C@]1(O)CC[C@H]2[C@@H]3CCC4=CC(=O)CCC4=C3C=C[C@@]21C [Altrenogest],0.24
7,Cc1cc(C(C#N)c2ccc(Cl)cc2)c(Cl)cc1NC(=O)c1cc(I)cc(I)c1O (centres undefined) [Closantel],-0.23
8,Cn1cc(C2=C(c3cn(C4CCN(Cc5ccccn5)CC4)c4ccccc34)C(=O)NC2=O)c2ccccc21,-2.71
9,CCOC(=O)Nc1ccc(NCc2ccc(F)cc2)cc1N [Retigabine],1.45
10,COc1ccc2c(c1)[C@]13CCCC[C@@H]1[C@H](C2)N(C)CC3 [Dextromethorphan hydrobromide hydrate],0.44
11,C[N+]1(C)[C@@H]2C[C@@H](OC(=O)[C@H](CO)c3ccccc3)C[C@H]1[C@@H]1O[C@@H]12 [Methscopolamine],0.28
12,CCN(C)C(=O)Oc1cccc([C@H](C)N(C)C)c1 [Rivastigmine Tartrate],-0.17
13,CN(C)[C@@H]1C(=O)C(C(N)=O)=C(O)[C@@]2(O)C(=O)C3=C(O)c4c(O)ccc(Cl)c4[C@@](C)(O)[C@H]3C[C@@H]12 [Chlortetracycline HCl],0.94
14,COc1cc2c(cc1OC)C1CC(=O)C(CC(C)C)CN1CC2 (centres undefined) [Tetrabenazine (Xenazine)],0.02
15,C#C[C@]1(O)C=C[C@H]2[C@@H]3CCC4=CC(=O)CC[C@@H]4[C@H]3CC[C@@]21CC [Gestodene],0.25
16,O=c1cccc2n1C[C@@H]1CNC[C@H]2C1 [Cytisine],-0.04
17,C=C[C@H]1CN2CC[C@H]1C[C@H]2[C@H](O)c1ccnc2ccccc12 [Cinchonidine],-0.15

row,SMILES,z-score of subpopulation abundance
1,C[C@H]1O[C@H](O[C@H]2[C@H](O)[C@@H](O)[C@@H](O)[C@H](O)[C@@H]2O)[C@@H](N)C[C@@H]1NC(=N)C(=O)O [Kasugamycin hydrochloride],0.49
2,CN[C@@H]1[C@@H](O)[C@@H](O[C@@H]2[C@@H](O)[C@H](O[C@H]3O[C@H](CN)CC[C@H]3N)[C@@H](N)C[C@H]2N)OC[C@]1(C)O.CN[C@@H]1[C@@H](O)[C@@H](O[C@@H]2[C@@H](O)[C@H](O[C@H]3O[C@H]([C@@H](C)N)CC[C@H]3N)[C@@H](N)C[C@H]2N)OC[C@]1(C)O.CN[C@@H]1[C@@H](O)[C@@H](O[C@@H]2[C@@H](O)[C@H](O[C@H]3O[C@H]([C@@H](C)NC)CC[C@H]3N)[C@@H](N)C[C@H]2N)OC[C@]1(C)O [Gentamicin Sulfate],-0.2
3,CC[C@@]1(O)C(=O)OCc2c1cc1n(c2=O)Cc2cc3ccccc3nc2-1 [Camptothecin],-1.03
4,O=C(O[C@H]1C[N+]2(CCCOc3ccccc3)CCC1CC2)C(O)(c1cccs1)c1cccs1 [Aclidinium Bromide],-0.92
5,CC[N+](C)(CC)CCOC(=O)C(O)(c1ccccc1)c1ccccc1 [Methylbenactyzine Bromide],0.06
6,CN(C)C(=O)Oc1cccc([N+](C)(C)C)c1 [Neostigmine Bromide],0.03
7,NC(=O)CN1CCCC1=O [Piracetam],1.01
8,"NCC(O)c1ccc(O)cc1 (racemic) [(+,-)-Octopamine HCl]",-1.07
9,CNC1CC(N)C(O)C(OC2OC(CO)C(O)C3OC4(OC(C(N)CO)C(O)C(O)C4O)OC23)C1O (centres undefined) [Hygromycin B],-0.88
10,CC[C@H]1CN2CC[C@]3(C(=O)Nc4ccccc43)[C@@H]2C[C@@H]1/C(=C\OC)C(=O)OC [Rhynchophylline],-0.08
11,C=CCN1C[C@H](C(=O)N(CCCN(C)C)C(=O)NCC)C[C@@H]2c3cccc4[nH]cc(c34)C[C@H]21 [Cabergoline],-0.38
12,CN(C)[C@@H]1C(=O)C(C(N)=O)=C(O)[C@@]2(O)C(=O)C3=C(O)c4c(O)cccc4[C@@](C)(O)[C@H]3[C@H](O)[C@@H]12 [Oxytetracycline (Terramycin)],1.45
13,CN(C)[C@@H]1C(=O)C(C(N)=O)=C(O)[C@@]2(O)C(=O)C3=C(O)c4c(O)cccc4[C@@](C)(O)[C@H]3[C@H](O)[C@@H]12 [Oxytetracycline Dihydrate],0.31
14,N#Cc1nn(-c2c(Cl)cc(C(F)(F)F)cc2Cl)c(N)c1[S+]([O-])C(F)(F)F (centres undefined) [Fipronil],0.48
15,CN1[C@@H]2C[C@@H](OC(=O)[C@H](CO)c3ccccc3)C[C@H]1[C@@H]1O[C@@H]12 [Scopolamine HBr],-0.96
16,CCCN1C[C@H](CSC)C[C@@H]2c3cccc4[nH]cc(c34)C[C@H]21 [Pergolide Mesylate],-0.28
17,Nc1ccncc1 [4-Aminopyridine],-0.01
